Measured values reported in PubChem BioAssay (NCATS).
“And” between values parts separate entries of the source, which are not always exact repeats. Equal values may be shown once. Records with an inconclusive call do not appear. The source made the active and inactive calls. The call rests on the fitted dose curve; in most records, active means well fitted curve in the direction sought with a large enough effect; inconclusive means small, poorly fitted or top-dose-only effect, or another doubt; inactive means no such curve, though single readings can be large; an effect the other way counts as inactive or inconclusive.

Key:
[1] = target: Cellular tumor antigen p53 (Homo sapiens) (UniProt P04637); experiment: Primary qHTS for small molecule compounds that upregulate eGFP-tagged delta133p53alpha (in N-terminal) cells. (AID 2060322); details: NCI-H358 eGFP-delta133p53alpha fluorescence, 24 h; activation: stronger effect = higher value;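 further: 0% = DMSO vehicle and 100% = reference activator; nearly all actives have a fitted effect of over 75% in size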
Sequence of Cellular tumor antigen p53 (Homo sapiens) (P04637 whole entry, looked up): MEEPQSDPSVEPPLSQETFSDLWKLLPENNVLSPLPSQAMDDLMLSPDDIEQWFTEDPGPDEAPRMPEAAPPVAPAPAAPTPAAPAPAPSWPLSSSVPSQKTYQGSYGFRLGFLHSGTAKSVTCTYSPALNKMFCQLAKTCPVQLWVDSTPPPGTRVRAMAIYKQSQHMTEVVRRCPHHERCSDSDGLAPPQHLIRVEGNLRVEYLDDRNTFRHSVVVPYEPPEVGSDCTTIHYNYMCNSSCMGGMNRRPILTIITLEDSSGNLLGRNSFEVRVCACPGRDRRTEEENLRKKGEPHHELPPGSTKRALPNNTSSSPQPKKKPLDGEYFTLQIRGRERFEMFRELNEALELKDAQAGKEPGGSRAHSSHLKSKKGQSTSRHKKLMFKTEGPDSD
Summary of the method: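 NCI-H358 cells pre-induced 24 h with 10 ng/ml doxycycline to express N-terminal eGFP-delta133p53alpha, then dosed 24 h at 37C without doxycycline; fixed, Hoechst-stained, GFP intensity by laser scanning cytometry, normalized to DMSO (0%) and 57.5 uM 5-azacytidine (100%).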

[2] = target: Aldehyde dehydrogenase, mitochondrial (Homo sapiens) (UniProt P05091); experiment: qHTS for Inhibitors of the Aldehyde Dehydrogenase Family (ALDH2) Primary screen (AID 2061308); details: ALDH2 enzyme inhibition qHTS, 1536-well; series mostly up to 56 µM;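 further: plate controls were vehicle for no effect and reference inhibitor for full effect; nearly all actives have a fitted effect of over 55% in size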
[3] = target: Retinaldehyde dehydrogenase 3 (Homo sapiens) (UniProt P47895); experiment: qHTS for Inhibitors of the Aldehyde Dehydrogenase Family (ALDH1A3) Validation screen (AID 2061312); details: ALDH1A3 enzyme inhibition qHTS validation, fluorescence; series mostly up to 84.7 µM; further: on the % scale 0 is the no-effect control and ±100 the full control effect; nearly all actives have a fitted effect of over 45% in size
[4] = BET inhibitor-based combinations targeting novel dependencies in MECOM-rearranged (r) AML: MV-4-11 cell line (AID 2202233); details: MV-4-11 AML viability, CellTiter-Glo luminescence, 48 h; series mostly up to 46 µM; further: potency means the concentration at half of the fitted maximal effect; nearly all actives have a fitted effect of over 45% in size
Summary of the method: (§1)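 Activity is given as area under the curve and as Z-AUC, mean-centred within each cell line. It comes from 11-point dose curves normalized to DMSO and empty wells. CellTiter-Glo luminescence was read after 48 hr drug exposure of 500 cells/well.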

[5] = target: Retinaldehyde dehydrogenase 3 (Homo sapiens) (UniProt P47895); experiment: qHTS for Inhibitors of the Aldehyde Dehydrogenase Family (ALDH1A3) Primary screen (AID 2061315); details: ALDH inhibition qHTS; series mostly up to 56 µM;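 further: plate controls were DMSO vehicle for no effect and reference inhibitor for full effect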
[6] = BET inhibitor-based combinations targeting novel dependencies in MECOM-rearranged (r) AML: OCI-AML3 cell line (AID 2202232); details: CellTiter-Glo luminescence, 48 h; Potency: OCI-AML3 viability; series mostly up to 46 µM; further: potency means the concentration at half of the fitted maximal effect; nearly all actives have a fitted effect of over 35% in size
Summary of the method: (§2)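 Cells were plated at 500 per well and exposed to an 11-point dose series of each drug for 48 hr. Viability was measured by CellTiter-Glo luminescence, normalized to DMSO and empty-well controls, and summarized as AUC and per-cell-line Z-AUC.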

[7] = BET inhibitor-based combinations targeting novel dependencies in MECOM-rearranged (r) AML: UCSD-AML1 cell line (AID 2202235); details: UCSD-AML1 AML cells viability, CellTiter-Glo, 48 h; series mostly up to 46 µM; further: nearly all actives have a fitted effect of over 40% in size; further: potency means the concentration at half of the fitted maximal effect
Summary of the method: as §1

[8] = BET inhibitor-based combinations targeting novel dependencies in MECOM-rearranged (r) AML: AML-191 cell line (AID 2202236; further: nearly all actives have a fitted effect of over 35% in size; further: potency means the concentration at half of the fitted maximal effect); details: AML-191 viability, CellTiter-Glo luminescence, 48 h; series mostly up to 46 µM
Summary of the method: as §2

[9] = BET inhibitor-based combinations targeting novel dependencies in MECOM-rearranged (r) AML: AML-194 cell line (AID 2202237;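 further: plate controls were vehicle wells for no effect and wells without cells for full effect; nearly all actives have a fitted effect of over 40% in size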); details: AML-194 (MECOM-r AML) viability, CellTiter-Glo, 48 h; series mostly up to 46 µM
Summary of the method: as §2

CNCc1ccc(-c2[nH]c3cc(F)cc4c3c2CCNC4=O)cc1
active: Potency [4] 11.8 µM
inactive: activation [1] 35.7% | Potency [2] | Potency [3]

CCOC(=O)C1=C(C)NC2=C(C(=O)CC(C)(C)C2)C1c1ccc(-c2ccccc2)cc1 (configuration not stated)
inactive: activation [1] 5.7% | Potency [2] | Potency [3] | Potency [5] | Potency [7] | Potency [8] | Potency [9]
active: Potency [6] 13.2 µM

O=C(Nc1cccnc1)N1CCC(Cc2cccc(Oc3ccc(C(F)(F)F)cn3)c2)CC1
inactive: activation [1] -5.98% and -11% | Potency [2] | Potency [3] | Potency [5]
active: Potency [4] 5.9 µM | Potency [7] 26.3 µM | Potency [8] 20.9 µM

COc1ccc(/C=C/C(N)=O)cc1OC
inactive: activation [1] 2.68% | Potency [2] | Potency [5]

COCCCNC(=O)c1ccc(Cn2c(=O)c3ccccc3n(Cc3ccc(C(C)C)cc3)c2=O)cc1
inactive: activation [1] 7% | Potency [2] | Potency [5]

CC1C2=CC(=O)OC2(O)CC2C1C(OC(=O)c1ccccc1)C(OC(=O)c1ccccc1)C1(O)C2(C)CCC(O)C1(C)C(=O)O (configuration not stated)
inactive: activation [1] 26.7% | Potency [2] | Potency [5]

C=C1CCC2C(C)(C)C(O)CCC2(C)C1CCC(C)CCOC(=O)CCC(=O)O (configuration not stated)
inactive: activation [1] -3.82% | Potency [2] | Potency [5]

N#Cc1cc(-c2ccnc(Nc3ccc(N4CCOCC4)cc3)n2)ccc1OC1CCOCC1
inactive: activation [1] -18.8% | Potency [2] | Potency [5]

COC(=O)C1=COC(OC2OC(CO)C(O)C(O)C2O)C2C(C)CC(=O)C12O (configuration not stated)
inactive: activation [1] -4.46% | Potency [2] | Potency [5]
